Reference: PubChem BioAssay (Tox21)
Results filed as inconclusive are left out. Calls of active or inactive are those of the source. Unless noted, calls come from the whole dose curve; as a rule, active = well fitted curve in the direction sought with a large enough effect in the repeat runs; inconclusive = weak or mixed curves; inactive = no such curve, though single readings can be large; an effect the other way counts as inactive or inconclusive.

Columns and labels:
[1] = target: Aryl hydrocarbon receptor (Homo sapiens) (UniProt P35869); assay: qHTS assay to identify small molecule that activate the aryl hydrocarbon receptor (AhR) signaling pathway (AID 743085);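 note: HG2L7.5c1 human HepG2 liver cells with stably integrated DRE-driven firefly reporter; series mostly up to about 70 µM; nearly all actives have a fitted effect of over 15% in size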
Method in brief: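 Compounds were tested in HepG2 hepatocellular carcinoma cells harbouring a stably integrated luciferase gene under control of 20 DREs. Increased reporter signal after 24 h treatment at 37C was taken as AhR activation.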

[2] = qHTS assay to identify small molecule that activate the aryl hydrocarbon receptor (AhR) signaling pathway - cell viability counter screen (AID 743086);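 note: HepG2 liver cells carrying the AhR DRE luciferase reporter; series mostly up to about 70 µM; nearly all actives have a fitted effect of over 45% in size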
Method in brief: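 HepG2-AhR-luc (HG2L7.5c1) cells, 4000/well, treated 24 h at 37 C with compound; viability measured as CellTiter-Fluor fluorescence after 30 min in the same wells as the luciferase read.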

[3] = target: Peroxisome proliferator-activated receptor gamma (Homo sapiens) (UniProt P37231); assay: qHTS assay to identify small molecule agonists of the peroxisome proliferator-activated receptor gamma (PPARg) signaling pathway (AID 743094; active = well fitted activation curve with a large enough effect in the signal ratio in the repeat runs, not every such curve was filed as active; the % refers to the signal ratio)
Method in brief: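 Agonist activity was taken from a beta-lactamase reporter (FRET substrate, 1 h at room temperature) in HEK293H cells carrying a PPARg UAS-bla construct. Compounds in DMSO were incubated 17 h at 37C after a 5 h cell pre-incubation.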

[4] = target: Peroxisome proliferator-activated receptor gamma (Homo sapiens) (UniProt P37231); assay: qHTS assay to identify small molecule antagonists of the peroxisome proliferator-activated receptor gamma (PPARg) signaling pathway (AID 743191; calls by dose curve; note: series mostly up to about 63 µM; nearly all actives have a fitted effect of over 30% in size)
Method in brief: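 GeneBLAzer PPARg UAS-bla HEK293H cells, 5 h post-plating, exposed to compounds 17 h at 37C. LiveBLAzer B/G FRET substrate added for 1 h at room temperature; beta-lactamase reporter read by fluorescence intensity.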

[5] = qHTS assay to identify small molecule antagonists of the peroxisome proliferator-activated receptor gamma (PPARg) signaling pathway - cell viability counter screen (AID 743194); note: nearly all actives have a fitted effect of over 55% in size
Method in brief: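 Cytotoxicity counter screen in PPARg-bla HEK293H cells, same wells as reporter assay. Compounds plus 50 nM rosiglitazone (final) for 17 h at 37 C, then viability read by CellTiter-Glo luminescence.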

[6] = qHTS assay for small molecule agonists of the antioxidant response element (ARE) signaling pathway (AID 743202; active = well fitted activation curve with a large enough effect in the signal ratio in the repeat runs, not every such curve was filed as active; the % refers to the signal ratio)
Method in brief: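 HepG2 ARE-bla reporter line, 2,000 cells/well; 5 h preincubation 37 C/5% CO2; compound (DMSO) 16 h 37 C; B/G FRET substrate 2 h RT; fluorescence intensity.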

[7] = qHTS assay for small molecule agonists of the antioxidant response element (ARE) signaling pathway - cell viability counter screen (AID 743203; calls by dose curve; note: nearly all actives have a fitted effect of over 55% in size)
Method in brief: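 Viability counter screen: CellTiter-Glo luminescence, read after 30 min at room temperature, in ARE-bla HepG2 wells. Compound exposure lasted 16 h at 37C/5% CO2, following a 5 h pre-incubation of the cells after plating.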

[8] = qHTS assay for small molecule activators of the heat shock response signaling pathway - cell viability counter screen (AID 743209); note: nearly all actives have a fitted effect of over 50% in size
Method in brief: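 Cytotoxicity counter screen run in the same wells as the heat-shock bla reporter assay: HeLa HSE-bla cells, 5 h compound exposure at 37 C, viability read by CellTiter-Glo luminescence.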

[9] = qHTS assay for small molecule activators of the heat shock response signaling pathway (AID 743210; active = well fitted activation curve with a large enough effect in the signal ratio in the repeat runs, with a control signal flat, not every such curve was filed as active; the % refers to the signal ratio;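 note: HeLa cells with beta-lactamase reporter driven by heat shock elements; series mostly up to about 63 µM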)
Method in brief: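 Beta-lactamase reporter read-out: FRET substrate fluorescence after 2.5 h at RT, following 5 h compound treatment at 37 C of HeLa cells carrying HSE-driven bla reporter; quantitative HTS format.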

[10] = qHTS assay to identify small molecule agonists of the peroxisome proliferator-activated receptor delta (PPARd) signaling pathway - cell viability counter screen (AID 743211); note: nearly all actives have a fitted effect of over 55% in size
Method in brief: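 Counter screen for cytotoxicity run in parallel with the PPARd reporter screen. Beta-lactamase reporter HEK293H cells exposed to compounds 17 h; ATP-based CellTiter-Glo luminescence quantified viability.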

[11] = target: Peroxisome proliferator-activated receptor delta (Homo sapiens) (UniProt Q03181); assay: qHTS assay to identify small molecule agonists of the peroxisome proliferator-activated receptor delta (PPARd) signaling pathway (AID 743212; calls by dose curve)
Method in brief: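 Read-out: beta-lactamase FRET fluorescence after 2 h room-temperature incubation with LiveBLAzer B/G substrate. Cells were HEK293H carrying a UAS-bla reporter for PPARd, treated at 37 C with DMSO-dissolved compounds.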

[12] = qHTS assay to identify small molecule antagonists of the peroxisome proliferator-activated receptor delta (PPARd) signaling pathway - cell viability counter screen (AID 743213); note: nearly all actives have a fitted effect of over 50% in size
Method in brief: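 HEK293H cells with the PPARd UAS-bla reporter, co-treated 17 h at 37 C with compounds and L165041 (300 nM final), were lysed with CellTiter-Glo. Luminescence indicated viable cell content.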

[13] = qHTS assay to identify small molecule antagonists of the farnesoid-X-receptor (FXR) signaling pathway - cell viability counter screen (AID 743221; active = well fitted cell-killing curve with a large enough effect in the repeat runs, not every such curve was filed as active; note: nearly all actives have a fitted effect of over 50% in size)
Method in brief: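 Multiplexed counter screen: viability of FXR-bla HEK 293T cells under agonist stimulation by chenodeoxycholic acid (50 uM, final) and test compound for 16 h at 37 C, measured by CellTiter-Glo luminescence in the reporter wells.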

[14] = target: Vitamin D3 receptor (Homo sapiens) (UniProt P11473); assay: qHTS assay to identify small molecule agonists of the vitamin D receptor (VDR) signaling pathway (AID 743222; calls by dose curve)
Method in brief: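 Agonist mode, beta-lactamase reporter: fluorescence from LiveBLAzer B/G FRET substrate (2 h, room temperature) read after 16 h compound treatment at 37 C of VDR-bla cells, which were pre-incubated 4 h after seeding.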

[15] = target: Vitamin D3 receptor (Homo sapiens) (UniProt P11473); assay: qHTS assay to identify small molecule antagonists of the vitamin D receptor (VDR) signaling pathway (AID 743223; active = well fitted inhibition curve with a large enough effect in the signal ratio in the repeat runs, not every such curve was filed as active; the % refers to the signal ratio)
Method in brief: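 Cells carrying a VDR-driven beta-lactamase reporter (VDR-bla) were co-treated with compound and 3 nM final 1alpha,25-dihydroxyvitamin D3 for 16 h at 37C; reporter activity was measured as FRET substrate fluorescence after 2 h at room temperature.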

[16] = qHTS assay to identify small molecule agonists of the vitamin D receptor (VDR) signaling pathway - cell viability counter screen (AID 743224); note: series mostly up to about 63 µM; nearly all actives have a fitted effect of over 50% in size
Method in brief: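 Counter screen run in the same wells as the VDR-bla reporter assay: CellTiter-Glo luminescence, 30 min at room temperature, after 16 h compound treatment at 37C of cells pre-plated for 4 h.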

[17] = target: Peroxisome proliferator-activated receptor delta (Homo sapiens) (UniProt Q03181); assay: qHTS assay to identify small molecule antagonists of the peroxisome proliferator-activated receptor delta (PPARd) signaling pathway (AID 743215; active = well fitted inhibition curve with a large enough effect in the signal ratio in the repeat runs, not every such curve was filed as active; the % refers to the signal ratio;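 note: cells stimulated with agonist L165041 at 300 nM final during compound exposure; series mostly up to about 62 µM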)
Method in brief: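 Agonist L165041 (300 nM final) added with compound to PPARd-bla HEK293H UAS-bla reporter cells; 17 h incubation at 37 C. Read-out: LiveBLAzer FRET substrate, 2 h at room temperature, fluorescence intensity.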

[18] = target: Bile acid receptor (Homo sapiens) (UniProt Q96RI1); assay: qHTS assay to identify small molecule antagonists of the farnesoid-X-receptor (FXR) signaling pathway (AID 743217; active = well fitted inhibition curve with a large enough effect in the signal ratio in the repeat runs, not every such curve was filed as active; the % refers to the signal ratio)
Method in brief: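 Antagonist mode: chenodeoxycholic acid at 50 uM final stimulates a UAS-driven beta-lactamase reporter in HEK 293T FXR-bla cells during 16 h, 37C compound exposure. Read-out is FRET substrate fluorescence after 2 h at room temperature.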

[19] = qHTS assay to identify small molecule agonists of the farnesoid-X-receptor (FXR) signaling pathway - cell viability counter screen (AID 743218); note: nearly all actives have a fitted effect of over 45% in size
Method in brief: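 Viability counter screen in the same wells: CellTiter-Glo luminescence, 30 min room-temperature incubation, measured after the beta-lactamase read. Cells were GeneBLAzer FXR-UAS-bla HEK 293T, compound-treated 16 h at 37C.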

[20] = target: Bile acid receptor (Homo sapiens) (UniProt Q96RI1); assay: qHTS assay to identify small molecule agonists of the farnesoid-X-receptor (FXR) signaling pathway (AID 743220; active = well fitted activation curve with a large enough effect in the signal ratio in the repeat runs, not every such curve was filed as active; the % refers to the signal ratio)
Method in brief: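 FXR-UAS-bla HEK 293T cells carrying a UAS-driven beta-lactamase reporter were plated for 5 h at 37C/5% CO2, then exposed to DMSO-dissolved Tox21 10K compounds for 16 h at 37C. A LiveBLAzer B/G FRET substrate was loaded for 2 h at room temperature before fluorescence reading.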

Measured: Potency

Sequence of Peroxisome proliferator-activated receptor gamma (Homo sapiens) (P37231 whole entry, looked up): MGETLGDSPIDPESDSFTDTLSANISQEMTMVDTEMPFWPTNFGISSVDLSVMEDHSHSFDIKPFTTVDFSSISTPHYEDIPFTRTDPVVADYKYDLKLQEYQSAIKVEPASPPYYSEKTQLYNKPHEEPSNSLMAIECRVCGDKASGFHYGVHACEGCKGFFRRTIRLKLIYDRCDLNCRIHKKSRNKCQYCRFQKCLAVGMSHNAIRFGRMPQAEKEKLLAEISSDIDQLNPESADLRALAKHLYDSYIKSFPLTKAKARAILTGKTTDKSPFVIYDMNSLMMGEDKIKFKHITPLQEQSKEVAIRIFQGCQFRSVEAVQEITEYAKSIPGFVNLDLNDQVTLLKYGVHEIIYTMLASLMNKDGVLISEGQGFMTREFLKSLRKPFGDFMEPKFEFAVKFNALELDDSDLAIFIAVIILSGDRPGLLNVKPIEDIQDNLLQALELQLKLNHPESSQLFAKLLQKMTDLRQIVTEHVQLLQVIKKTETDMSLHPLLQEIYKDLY
Sequence of Aryl hydrocarbon receptor (Homo sapiens) (P35869 whole entry, looked up): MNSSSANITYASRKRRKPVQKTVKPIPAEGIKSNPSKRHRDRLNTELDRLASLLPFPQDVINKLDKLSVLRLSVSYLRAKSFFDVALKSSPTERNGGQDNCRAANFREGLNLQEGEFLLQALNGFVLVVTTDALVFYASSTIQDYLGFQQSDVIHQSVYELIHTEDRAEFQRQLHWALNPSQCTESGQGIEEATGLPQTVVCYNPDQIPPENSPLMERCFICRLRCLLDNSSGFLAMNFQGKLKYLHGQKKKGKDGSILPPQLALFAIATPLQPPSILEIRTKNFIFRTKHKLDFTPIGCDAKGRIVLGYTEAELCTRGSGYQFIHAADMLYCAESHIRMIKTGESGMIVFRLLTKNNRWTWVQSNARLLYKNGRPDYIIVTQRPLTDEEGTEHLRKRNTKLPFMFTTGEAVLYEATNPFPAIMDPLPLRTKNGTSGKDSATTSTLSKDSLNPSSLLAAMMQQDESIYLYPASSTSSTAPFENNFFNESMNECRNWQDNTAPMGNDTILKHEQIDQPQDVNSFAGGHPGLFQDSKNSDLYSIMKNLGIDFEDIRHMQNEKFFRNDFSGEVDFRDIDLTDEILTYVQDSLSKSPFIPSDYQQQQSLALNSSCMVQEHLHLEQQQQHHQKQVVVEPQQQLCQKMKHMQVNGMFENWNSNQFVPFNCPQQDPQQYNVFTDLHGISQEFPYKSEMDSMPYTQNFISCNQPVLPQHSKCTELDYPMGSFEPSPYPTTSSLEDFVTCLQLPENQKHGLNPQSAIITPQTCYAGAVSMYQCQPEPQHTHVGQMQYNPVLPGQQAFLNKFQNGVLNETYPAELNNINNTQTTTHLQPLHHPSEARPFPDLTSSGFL
Sequence of Vitamin D3 receptor (Homo sapiens) (P11473 whole entry, looked up): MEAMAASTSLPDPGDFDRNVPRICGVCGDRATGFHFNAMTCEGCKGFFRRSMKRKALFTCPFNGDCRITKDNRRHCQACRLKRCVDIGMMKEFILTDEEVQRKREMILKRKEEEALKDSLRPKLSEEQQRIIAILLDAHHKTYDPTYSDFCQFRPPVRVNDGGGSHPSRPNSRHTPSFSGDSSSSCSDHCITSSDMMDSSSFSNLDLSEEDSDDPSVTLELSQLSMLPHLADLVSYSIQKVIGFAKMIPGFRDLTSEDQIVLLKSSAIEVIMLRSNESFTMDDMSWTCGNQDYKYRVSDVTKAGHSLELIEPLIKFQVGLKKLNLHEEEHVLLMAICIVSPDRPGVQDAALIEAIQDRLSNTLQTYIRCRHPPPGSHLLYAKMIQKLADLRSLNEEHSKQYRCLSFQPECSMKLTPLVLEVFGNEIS
Sequence of Peroxisome proliferator-activated receptor delta (Homo sapiens) (Q03181 whole entry, looked up): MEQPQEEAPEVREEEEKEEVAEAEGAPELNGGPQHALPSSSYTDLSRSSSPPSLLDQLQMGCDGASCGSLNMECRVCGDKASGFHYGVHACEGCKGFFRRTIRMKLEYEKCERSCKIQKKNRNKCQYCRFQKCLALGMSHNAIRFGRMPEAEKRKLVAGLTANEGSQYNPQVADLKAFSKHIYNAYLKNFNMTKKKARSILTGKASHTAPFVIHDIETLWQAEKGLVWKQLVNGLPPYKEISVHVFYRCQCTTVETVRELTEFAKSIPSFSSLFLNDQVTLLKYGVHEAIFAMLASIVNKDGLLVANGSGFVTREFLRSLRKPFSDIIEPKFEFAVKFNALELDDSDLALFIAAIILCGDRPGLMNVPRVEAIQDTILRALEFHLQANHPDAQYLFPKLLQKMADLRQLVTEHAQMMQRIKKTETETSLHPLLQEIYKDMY
Sequence of Bile acid receptor (Homo sapiens) (Q96RI1 whole entry, looked up): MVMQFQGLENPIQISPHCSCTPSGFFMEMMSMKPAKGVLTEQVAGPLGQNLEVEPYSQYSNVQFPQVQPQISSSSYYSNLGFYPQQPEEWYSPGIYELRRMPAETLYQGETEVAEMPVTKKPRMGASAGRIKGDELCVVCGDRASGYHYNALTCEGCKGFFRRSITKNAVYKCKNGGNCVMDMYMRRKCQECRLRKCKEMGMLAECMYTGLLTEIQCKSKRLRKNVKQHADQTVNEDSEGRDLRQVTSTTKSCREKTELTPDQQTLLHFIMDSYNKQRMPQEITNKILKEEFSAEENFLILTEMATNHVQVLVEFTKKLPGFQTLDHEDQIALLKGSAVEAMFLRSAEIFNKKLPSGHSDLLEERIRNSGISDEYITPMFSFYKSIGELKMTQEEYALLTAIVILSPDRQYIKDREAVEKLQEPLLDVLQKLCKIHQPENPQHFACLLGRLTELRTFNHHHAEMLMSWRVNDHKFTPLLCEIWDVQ

O=c1c(O)c(O)c1=O
not listed: [17] | [18] | [19] | [20]
inactive: all other assays above

Cc1ccc(O)c([N+](=O)[O-])c1
not listed: [10]
inactive: all other assays above

N#Cc1ccccc1C#N
not listed: [13] | [14] | [18] | [20]
inactive: all other assays above

COC(=O)c1c(C)cc(O)c(C)c1O
not listed: [13] | [18] | [19] | [20]
inactive: all other assays above

C[C@H]1COc2c(C3(N)CC3)c(F)cc3c(=O)c(C(=O)O)cn1c23
not listed: [12]
inactive: all other assays above

CC(C)=CCC/C(C)=C\C#N
not listed: [11] | [17] | [18]
inactive: all other assays above

COC(=O)c1ccccc1Cl
not listed: [8] | [12] | [13] | [15] | [18] | [19] | [20]
inactive: all other assays above

CC(C)(C)OC=O
not listed: [10] | [11] | [12] | [17]
inactive: all other assays above
